Experimental data reported in the supplement of paper PMC12297408.
Counter-ions that a name gives are not always drawn.

Test system: Plasmodium falciparum NF54/iGP1_RE9H ulg8 stage V gametocytes
Experiment: gametocyte viability (luciferase signal relative to DMSO control) (% of DMSO control); higher = less gametocytocidal activity, active = 50 or less
Conditions: concentration: 1 µM; exposure time: 72 h
Description: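 Synchronous P. falciparum NF54/iGP1_RE9H ulg8 mature stage V gametocytes (day 12) were exposed to Cayman Epigenetics Screening Library compounds at 10 µM or 1 µM for 72 h at 37 °C. Viability was read as RE9H luciferase bioluminescence, normalised to DMSO plate controls (100%); 50 µM methylene blue was the positive control.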

SMILES | gametocyte viability
COc1cc2c(cc1OCCCN1CCCC1)N=C(N)C21CCC1 | 89.9 (inactive)
CCCC(=O)[O-].[Na+] [Sodium Butyrate] | 83.8 (inactive)
N[C@H]1CC[C@H](N[C@@H]2C[C@H]2c2ccccc2)CC1 | 74.5 (inactive)
O=C(Cc1ccccc1)Nc1ccc2oc(-c3ccc(Cl)cc3Cl)nc2c1 | 80.3 (inactive)
CCCCCCCCCCCCCCCc1cccc(O)c1C(=O)O [Anacardic Acid] | 84.7 (inactive)
O=C(O)c1ccnc(C(=O)O)c1 [2,4-Pyridinedicarboxylic Acid (hydrate)] | 90.8 (inactive)
COC(=O)/C=C/C(=O)N(O)CCCCNCc1ccc(COC(=O)Nc2cccc3ccccc23)cc1 [Methylstat (hydrate)] | 89.4 (inactive)
O=C1/C(=C/c2ccc(O)c(Br)c2)CCC/C1=C\c1ccc(O)c(Br)c1 [HAT Inhibitor II] | 89.2 (inactive)
CC(C)Oc1ccc(-c2c[nH]cc2CN(C)CCN)cc1 [MS023 (hydrochloride)] | 64.4 (inactive)
COc1cc(C#N)ccc1S(=O)(=O)Nc1ccc2c(c1)cc(C)c(=O)n2C | 86.6 (inactive)
Cn1cc(CNCC2CCN(c3ncc(C(=O)NO)cn3)CC2)c2ccccc21 | 62 (inactive)
Nc1ccccc1NC(=O)c1ccc(CNc2nccc(-c3cccnc3)n2)cc1 [Mocetinostat] | 89.7 (inactive)
CCOC(=O)NCCCC(=O)NCCc1ccccc1 | 89.7 (inactive)
Nc1cc(F)ccc1NC(=O)c1ccc(CNC(=O)/C=C/c2cccnc2)cc1 [Chidamide] | 92.7 (inactive)
Cc1ccc(NC(=O)CCCCCC(=O)Nc2ccccc2N)cc1 [Pimelic Diphenylamide 106] | 86.8 (inactive)
COc1cc2c(NC3CCN(CC4CCCCC4)CC3)nc(N3CCCN(C(C)C)CC3)nc2cc1OCCCN1CCCCC1 | 60.9 (inactive)
CCn1c2ccccc2c2cc(CNCc3ccccc3OC)ccc21 [HLCL-61 (hydrochloride)] | 85 (inactive)
CC[C@@H]1C(=O)N(C)c2cnc(Nc3ccc(C(=O)NC4CCN(C)CC4)cc3OC)nc2N1C1CCCC1 | 78.1 (inactive)
C=C1C(=O)O[C@@H](CCC)[C@@H]1C(=O)O [Butyrolactone 3] | 97.4 (inactive)
CN(C)Cc1c(C(=O)NCCOc2ccc(C(=O)NO)cc2)oc2ccccc12 | 65.8 (inactive)

Same assay, conditions: concentration: 10 µM; exposure time: 72 h

SMILES | gametocyte viability
COc1cc2c(cc1OCCCN1CCCC1)N=C(N)C21CCC1 | 93.7 (inactive)
CCCC(=O)[O-].[Na+] [Sodium Butyrate] | 84.7 (inactive)
N[C@H]1CC[C@H](N[C@@H]2C[C@H]2c2ccccc2)CC1 | 70.7 (inactive)
O=C(Cc1ccccc1)Nc1ccc2oc(-c3ccc(Cl)cc3Cl)nc2c1 | 51.9 (inactive)
CCCCCCCCCCCCCCCc1cccc(O)c1C(=O)O [Anacardic Acid] | 82.9 (inactive)
O=C(O)c1ccnc(C(=O)O)c1 [2,4-Pyridinedicarboxylic Acid (hydrate)] | 90.6 (inactive)
COC(=O)/C=C/C(=O)N(O)CCCCNCc1ccc(COC(=O)Nc2cccc3ccccc23)cc1 [Methylstat (hydrate)] | 32 (active)
O=C1/C(=C/c2ccc(O)c(Br)c2)CCC/C1=C\c1ccc(O)c(Br)c1 [HAT Inhibitor II] | 83.2 (inactive)
CC(C)Oc1ccc(-c2c[nH]cc2CN(C)CCN)cc1 [MS023 (hydrochloride)] | 30.3 (active)
COc1cc(C#N)ccc1S(=O)(=O)Nc1ccc2c(c1)cc(C)c(=O)n2C | 91.4 (inactive)
Cn1cc(CNCC2CCN(c3ncc(C(=O)NO)cn3)CC2)c2ccccc21 | 66.3 (inactive)
Nc1ccccc1NC(=O)c1ccc(CNc2nccc(-c3cccnc3)n2)cc1 [Mocetinostat] | 88.2 (inactive)
CCOC(=O)NCCCC(=O)NCCc1ccccc1 | 94.3 (inactive)
Nc1cc(F)ccc1NC(=O)c1ccc(CNC(=O)/C=C/c2cccnc2)cc1 [Chidamide] | 93.4 (inactive)
Cc1ccc(NC(=O)CCCCCC(=O)Nc2ccccc2N)cc1 [Pimelic Diphenylamide 106] | 89 (inactive)
COc1cc2c(NC3CCN(CC4CCCCC4)CC3)nc(N3CCCN(C(C)C)CC3)nc2cc1OCCCN1CCCCC1 | 14.7 (active)
CCn1c2ccccc2c2cc(CNCc3ccccc3OC)ccc21 [HLCL-61 (hydrochloride)] | 94 (inactive)
CC[C@@H]1C(=O)N(C)c2cnc(Nc3ccc(C(=O)NC4CCN(C)CC4)cc3OC)nc2N1C1CCCC1 | 16.6 (active)
C=C1C(=O)O[C@@H](CCC)[C@@H]1C(=O)O [Butyrolactone 3] | 89.9 (inactive)
CN(C)Cc1c(C(=O)NCCOc2ccc(C(=O)NO)cc2)oc2ccccc12 | 59 (inactive)
